According to paper PMC4336329 (PLoS ONE, 2015):
In all, about 310,000 compounds went through this assay and about 14,000 (4.5%) showed an effect of 50% or more. The effect is printed as a negative number. Many of the other results were omitted from the sample, so strong results are more common in it than they were.

Biological target: human ether-à-go-go-related gene (hERG) potassium channel (human, UniProt Q12809)
Experiment: primary screen, population patch clamp on CHO cells stably expressing hERG; higher = less effect of the substance
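Further: peak tail current of the secondary pulse compared with the same well before compound.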

human ether-à-go-go-related gene (hERG) potassium channel, sequence (Q12809 whole entry, looked up): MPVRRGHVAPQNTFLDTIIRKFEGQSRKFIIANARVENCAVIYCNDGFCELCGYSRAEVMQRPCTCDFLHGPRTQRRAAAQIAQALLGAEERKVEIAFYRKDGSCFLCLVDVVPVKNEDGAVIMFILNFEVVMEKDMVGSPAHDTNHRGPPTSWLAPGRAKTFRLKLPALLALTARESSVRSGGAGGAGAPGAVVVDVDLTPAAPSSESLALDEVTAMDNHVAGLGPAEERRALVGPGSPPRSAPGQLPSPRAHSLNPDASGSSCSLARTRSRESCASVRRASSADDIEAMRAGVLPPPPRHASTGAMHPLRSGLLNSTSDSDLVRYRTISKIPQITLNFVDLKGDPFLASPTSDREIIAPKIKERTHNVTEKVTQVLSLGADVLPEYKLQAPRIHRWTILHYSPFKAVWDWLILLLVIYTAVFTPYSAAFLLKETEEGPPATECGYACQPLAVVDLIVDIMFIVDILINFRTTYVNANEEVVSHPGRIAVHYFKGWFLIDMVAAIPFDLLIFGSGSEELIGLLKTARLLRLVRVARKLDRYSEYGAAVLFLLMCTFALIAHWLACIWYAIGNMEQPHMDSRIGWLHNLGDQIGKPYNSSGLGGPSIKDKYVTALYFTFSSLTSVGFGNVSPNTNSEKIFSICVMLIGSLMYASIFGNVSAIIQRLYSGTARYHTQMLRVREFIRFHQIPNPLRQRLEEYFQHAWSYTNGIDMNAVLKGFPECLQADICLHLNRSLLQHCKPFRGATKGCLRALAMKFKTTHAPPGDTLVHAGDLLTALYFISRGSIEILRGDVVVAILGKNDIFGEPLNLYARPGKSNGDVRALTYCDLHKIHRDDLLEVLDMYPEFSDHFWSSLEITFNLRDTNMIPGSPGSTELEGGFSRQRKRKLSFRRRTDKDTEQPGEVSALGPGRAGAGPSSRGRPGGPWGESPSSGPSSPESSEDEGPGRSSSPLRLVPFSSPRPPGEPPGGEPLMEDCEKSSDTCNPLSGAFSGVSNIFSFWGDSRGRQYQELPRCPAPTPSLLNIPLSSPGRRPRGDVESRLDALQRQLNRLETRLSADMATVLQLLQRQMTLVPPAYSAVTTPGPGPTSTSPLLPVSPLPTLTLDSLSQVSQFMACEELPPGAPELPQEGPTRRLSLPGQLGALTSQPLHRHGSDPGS

First: Cc1ccc(S(=O)(=O)Cc2cc(F)c([N+](=O)[O-])cc2[N+](=O)[O-])cc1
Second: Cc1ccc(OCCn2ccnc2)c([N+](=O)[O-])c1
The “hERG current change (%, negative = inhibition) at 10uM” value of the first is lower: -14.3% for the first, -4.29% for the second.

First: COc1ccc(CCNC(=S)NC(=O)c2cccc(Cl)c2)cc1OC
Second: COc1cc(OC)cc(C(=O)NCc2cc(C)nc3ccccc23)c1
The “hERG current change (%, negative = inhibition) at 10uM” value of the first is higher: 1.73% for the first, -2.16% for the second.

Going from Cc1ccc(-c2nnc(N3CCN(c4ccccn4)CC3)c3ccccc23)cc1 to COc1ccccc1N1CCN(C(c2ccc(C)cc2)c2nnnn2C(C)C)CC1 (stereo not drawn), the “hERG current change (%, negative = inhibition) at 10uM” value rises from -46.3% to -5.61%.

Going from COc1ccc(N2CCN(CCOc3ccc4c(C)cc(=O)oc4c3)CC2)cc1 to Cc1ccccc1N1CCN(CCCOc2ccc3c(C)cc(=O)oc3c2)CC1, the “hERG current change (%, negative = inhibition) at 10uM” value falls from -26.1% to -75.3%.

Going from CNCC(O)CN1CCN(c2ccccc2OC)CC1.Cl (stereo not drawn) to COc1ccccc1N1CCN(CC(O)COc2ccc(C)c(C)c2)CC1.Cl (stereo not drawn), the “hERG current change (%, negative = inhibition) at 10uM” value falls from 12.7% to -55.9%.

Going from Cc1cc(=O)oc2cc(OCCCN3C(=O)c4ccccc4C3=O)ccc12 to Cc1cc(CNC(=O)COc2ccc(C#N)cc2)c2ccccc2n1, the “hERG current change (%, negative = inhibition) at 10uM” value falls from 10.4% to -47.2%.

Going from COc1ccc(N2CCN(CC(O)COc3ccc(C)c(C)c3)CC2)cc1.Cl (stereo not drawn) to COc1ccccc1N1CCN(CC(O)COc2ccc(C)cc2C)CC1.Cl (stereo not drawn), the “hERG current change (%, negative = inhibition) at 10uM” value falls from -43.7% to -73.1%.

Compared with COc1ccccc1N1CCN(CC(O)COc2ccc3c(c2)OCO3)CC1.Cl (stereo not drawn), Cc1ccc(Cl)c(OCC(=O)Nc2ccccc2N2CCCCC2)c1 is higher in “hERG current change (%, negative = inhibition) at 10uM” value: -33.7% for the first, 5.15% for the second.

Compared with O=C(CCc1ccccc1)NNC(=O)C1CCCCC1, O=C(Nc1sc2c(c1C(=O)O)CCCC2)c1ccccc1Cl is higher in “hERG current change (%, negative = inhibition) at 10uM” value: -2.12% for the first, 11.9% for the second.

Compared with CC(C)Nc1ccc(-n2nc3ccccc3[n+]2[O-])cc1, O=C(OCc1cc(-c2ccccc2)no1)c1ccc2ccccc2n1 is higher in “hERG current change (%, negative = inhibition) at 10uM” value: 6.09% for the first, 12.2% for the second.

Compared with O=C1CCCCCC1C1(O)C(=O)Nc2ccccc21 (stereo not drawn), CCn1cc(C(=O)NC2CCCCC2)c(=O)c2cc(S(=O)(=O)N(C)C)ccc21 is higher in “hERG current change (%, negative = inhibition) at 10uM” value: -1.78% for the first, 2.38% for the second.

Going from CC1(c2ccccc2)NC(=O)N(CC(=O)NNC(=O)c2ccccc2)C1=O (stereo not drawn) to CC(C)CN(C(=O)COC(=O)c1cccc2ccccc12)c1c(N)n(Cc2ccccc2)c(=O)[nH]c1=O, the “hERG current change (%, negative = inhibition) at 10uM” value falls from 21.3% to 6.01%.

Going from Cc1ccc(CNC(=O)C2CC(=O)OC23CCCC3)c(C)c1 (stereo not drawn) to Cc1ccc(C)c(NC(=O)CN(C)C(=O)c2ccc(Cl)nc2)c1, the “hERG current change (%, negative = inhibition) at 10uM” value falls from -0.109% to -7.48%.

First: CCCCNC(=O)c1ccc(CNS(=O)(=O)c2ccc(Br)cc2)cc1
Second: CCn1cc(C(=O)NCCCOC)c(=O)c2cc(S(=O)(=O)N(C)C3CCCCC3)ccc21
The “hERG current change (%, negative = inhibition) at 10uM” value of the first is higher: 2% for the first, -23% for the second.

First: CCOc1ccc2nc(NC(=O)CSc3nc4cccnc4n3C)sc2c1
Second: Cc1c(Cl)cnc(NC(=O)COC(=O)c2ccc3ncsc3c2)c1Cl
The “hERG current change (%, negative = inhibition) at 10uM” value of the first is higher: 17.4% for the first, -2.49% for the second.

First: CCN(CC)CCNC(=O)c1cn(CC)c2ccc(S(=O)(=O)N(C)C3CCCCC3)cc2c1=O
Second: CCN(CC)CCCNC(=O)c1cn(CC)c2ccc(S(=O)(=O)N(C)C3CCCCC3)cc2c1=O
The “hERG current change (%, negative = inhibition) at 10uM” value of the first is higher: -67.2% for the first, -75.7% for the second.

Compared with CCN(CC)CCNC(=O)c1cn(CC)c2ccc(S(=O)(=O)N(C)C)cc2c1=O, CCCCN(CCCC)CCNC(=O)c1cn(CC)c2ccc(S(=O)(=O)N(C)C3CCCCC3)cc2c1=O is lower in “hERG current change (%, negative = inhibition) at 10uM” value: 11.1% for the first, -82.5% for the second.

Going from CCn1cc(C(=O)NCC(OC)OC)c(=O)c2cc(S(=O)(=O)N(C)C3CCCCC3)ccc21 to CCOCCCNC(=O)c1cn(CC)c2ccc(S(=O)(=O)N(C)C3CCCCC3)cc2c1=O, the “hERG current change (%, negative = inhibition) at 10uM” value falls from -44.2% to -55.7%.

Compared with CCCN(CCC)CCCNC(=O)c1cn(CC)c2ccc(S(=O)(=O)N(C)C3CCCCC3)cc2c1=O, CCn1cc(C(=O)NCCCN(CC(C)C)CC(C)C)c(=O)c2cc(S(=O)(=O)N(C)C3CCCCC3)ccc21 is higher in “hERG current change (%, negative = inhibition) at 10uM” value: -74.3% for the first, -69.6% for the second.

Going from CC1(C(=O)OCC(=O)Nc2cccc(S(=O)(=O)NC3=NCCCCC3)c2)CC1(Cl)Cl (stereo not drawn) to CCN(CC(=O)Nc1c(F)cccc1F)C(=O)c1csc2c1CCCC2, the “hERG current change (%, negative = inhibition) at 10uM” value falls from 10.7% to 7.01%.

First: CCc1noc(C)c1C(=O)Nc1cc(S(=O)(=O)N2CCOCC2)ccc1OC(C)C
Second: CCn1cc(C(=O)NCCCN(CC(C)C)CC(C)C)c(=O)c2cc(S(=O)(=O)N3CCOCC3)ccc21
The “hERG current change (%, negative = inhibition) at 10uM” value of the first is lower: -45.1% for the first, -11.3% for the second.

First: COC(=O)c1c(-c2ccc(F)cc2)csc1NC(=O)c1ccco1
Second: CCC(C)c1ccc(OCc2ccc(C(=O)OC)o2)cc1 (stereo not drawn)
The “hERG current change (%, negative = inhibition) at 10uM” value of the first is higher: 22.9% for the first, -12.8% for the second.

First: COc1cccc2cc(C(C)N(CCCN3CCOCC3)C(=S)Nc3cccc(C)c3)oc12 (stereo not drawn)
Second: COc1ccc2[nH]cc(CCNC(=O)C3CC(=O)N(c4ccc(Cl)cc4)C3)c2c1 (stereo not drawn)
The “hERG current change (%, negative = inhibition) at 10uM” value of the first is higher: 14.8% for the first, -10.4% for the second.

Going from Cc1ccccc1NC(=O)Cc1nc(-c2ccc3ccccc3c2)cs1 to O=C(Nc1cccnc1)c1c(O)c2c(n(Cc3ccccc3)c1=O)CCCC2, the “hERG current change (%, negative = inhibition) at 10uM” value falls from 6.09% to 2.61%.

Compared with COc1ccc(Cn2ccnc2)cc1[N+](=O)[O-], CCCOc1ccc(Cn2ccnc2)cc1[N+](=O)[O-] is lower in “hERG current change (%, negative = inhibition) at 10uM” value: -0.186% for the first, -52.3% for the second.

Compared with CCCCCOc1ccc(Cn2ccnc2)cc1[N+](=O)[O-].Cl, Cc1ccc(OCCCCn2ccnc2)c([N+](=O)[O-])c1 is lower in “hERG current change (%, negative = inhibition) at 10uM” value: -45.4% for the first, -51.5% for the second.

Going from Cc1ccc(OCCCn2ccnc2)c([N+](=O)[O-])c1 to O[C@@H]1C2CCCC1[C@]1(O)CCCCC1C2 (stereo partly drawn), the “hERG current change (%, negative = inhibition) at 10uM” value rises from -34.4% to 8.35%.
